# Screening results: PubChem, The Scripps Research Institute Molecular Screening Center
# Compounds with a hit are over-represented: about 0.84% of the library has one in this group of screens.
# PPARg SRC2 recr: PPARgamma-driven SRC-2 recruitment agonism; 200,000 compounds, 0.34% hits; activation, % at 8 µM; PPARgamma LBD-SRC-2 recruitment, biochemical; P37231;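 also: 0% = vehicle and 100% = reference agonist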
# PPARg SRC1 recr: agonists of human PPARgamma SRC-1 coactivator recruitment; PPARgamma-SRC-1 coactivator recruitment biochemical assay; activation, % at 8 µM; 200,000 compounds, 0.41% hits; AID 631; in the data active = activation above about 19%;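 also: 0% = DMSO and 100% = reference agonist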
# SRC3 TRFRET art: flags TR-FRET format artefacts in PPARgamma SRC-3 recruitment agonist screen | TR-FRET artefact counter-screen, PPARgamma/SRC-3 format; stronger effect = higher value | TR-FRET ratio at 8 µM | 99,000 compounds, 0.39% hits | AID 1048; in the data active = TR-FRET ratio above about 2000
# SRC1 TRFRET art: flags TR-FRET format artefacts in PPARgamma SRC-1 recruitment agonist screen; TR-FRET detection artefact counter-screen, emission ratio; stronger effect = higher value; TR-FRET ratio at 8 µM; 99,000 compounds, 0.34% hits; AID 1051; in the data active = TR-FRET ratio above about 2300
# SRC2 TRFRET art: flags TR-FRET format artefacts in PPARgamma SRC-2 recruitment agonist screen. TR-FRET artefact counter-screen; stronger effect = higher value. TR-FRET ratio at 8 µM. 200,000 compounds, 0.4% hits. AID 1049; in the data active = TR-FRET ratio above about 2000
# PPARg SRC-3 ag: PPARgamma-driven SRC-3 recruitment agonism. P37231. biochemical PPARgamma/SRC-3 coactivator recruitment assay. activation, % at 8 µM. 200,000 compounds, 0.26% hits. AID 731; in the data active = activation above about 23%;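 also: 0% = DMSO and 100% = reference agonist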
# PPARg SRC2 conf: human PPARgamma SRC-2 recruitment agonism, confirmation | shares compounds with PPARg SRC-3 ag | biochemical SRC-2 recruitment by PPARgamma | activation, % at 8 µM | AID 1297 | 790 compounds, 52% hits;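 also: 0% = vehicle alone and 100% = reference agonist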
# PPARg SRC1 conf: human PPARgamma SRC-1 recruitment agonism, confirmation; shares compounds with PPARg SRC-3 ag; PPARgamma–SRC-1 coactivator recruitment biochemical assay; activation, % at 8 µM; 790 compounds, 43% hits; in the data active = activation above about 20%;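 also: 0% = vehicle wells and 100% = reference agonist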
# PPARg SRC3 ag: human PPARgamma SRC-3 recruitment agonism, confirmation | shares compounds with PPARg SRC-3 ag | biochemical PPARgamma-SRC-3 coactivator recruitment, agonist mode | activation, % at 8 µM | 790 compounds, 29% hits; in the data active = activation above about 24%;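 also: 0% = vehicle wells and 100% = reference agonist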
# The depositor's hits bear a star; . = no result shown. Rule as the data show it, unless noted: active = activation above about 22%; inactive = the rest.
SMILES,PPARg SRC2 recr,PPARg SRC1 recr,SRC3 TRFRET art,SRC1 TRFRET art,SRC2 TRFRET art,PPARg SRC-3 ag,PPARg SRC2 conf,PPARg SRC1 conf,PPARg SRC3 ag
C=CCCCCCCCC(=O)OC,13,22*,1763,1995,1655,5,5,4,2
NC(=O)CSc1nnc(Cc2ccc3c(c2)OCO3)o1,20,9,1716,2062,1700,2,.,.,.
CSc1ccc(C(=O)C2CCCN(C(=O)c3csc(C(C)=O)c3)C2)cc1 (stereo unspecified),5,-6,1355,1442,1596,-5,.,.,.
COc1ccc(-c2cc(C(=O)Nc3c(C)n(C)n(-c4ccccc4)c3=O)no2)cc1OC,1,0,1627,1864,1342,2,.,.,.
CCOc1ccc(CCNC(=O)CSc2cc(=O)n(CC)c3ccccc23)cc1OCC,31*,20*,1684,2106,2084*,15,25*,18,17
CCN(CC)C(=O)CSc1ncccc1-c1nc2ccccc2[nH]1,4,1,1533,1579,1594,3,.,.,.
Cc1ccc(NC(=S)N2CCN(c3ncccn3)CC2)c(C)c1,4,1,1540,1597,1511,-5,.,.,.
COc1ccc(/C(=C/Nc2cccc(Br)c2)C(C)=O)cc1OC,-5,8,1744,1708,1588,-1,.,.,.
COc1ccccc1C(=O)NCC(=O)OCC(=O)c1ccc2c(c1)-c1ccccc1C2,16,4,2088*,1947,1874,8,.,.,.
CC(C)(C)c1nc(NC(=O)Nc2ccccc2)sc1Br,-1,-2,1499,1605,1422,-2,.,.,.
O=C(CCN1C(=O)c2cccc3cccc(c23)C1=O)Nc1ccccc1,-2,-4,1442,1890,1652,2,.,.,.
CCS(=O)(=O)Nc1ccccc1C(N)=O,7,1,1676,1994,1771,-2,.,.,.
CCn1c(=O)cc(SCC(=O)N(C)Cc2ccccc2)c2ccccc21,47*,32*,.,.,2336*,34*,42*,28*,27*
Clc1cccc(-c2ccc(C=Nc3ccc(N4CCOCC4)cc3)o2)c1,26*,28*,1975,2263,2011*,14,35*,25*,21
Cc1cccc(OCCOc2ccccc2C=C(C#N)C#N)c1,-6,-7,1368,1616,1559,-3,.,.,.
CC(Sc1nc(N2CCCCC2)c2c(c1C#N)CCCC2)C(=O)O (stereo unspecified),30*,19*,.,.,1908,18,25*,16,16
N#C/C(=C\c1ccc(N2CCOCC2)c([N+](=O)[O-])c1)c1nc2ccccc2[nH]1,-1,-5,1599,1558,1476,0,.,.,.
CCn1c(SC(=O)NC2CCCCC2)nnc1-c1cccs1,22*,24*,.,.,1842,29*,21,19,14
Cc1ccc(Sc2ccc(NC(=O)c3ccc(S(C)(=O)=O)cc3Cl)cc2)cc1,-1,54*,.,.,1563,33*,24*,21*,14
C#CCn1c(=NC(=O)c2ccc(Br)s2)sc2cccc(OC)c21,30*,24*,.,.,4015*,33*,46*,32*,26*
COc1ccc(Oc2nc3ccccc3n(C)c2=O)cc1,8,-3,.,.,1546,7,.,.,.
COc1cccc(C2C(C(=O)c3cc4ccccc4o3)=C(O)C(=O)N2c2cc(C)on2)c1OC (stereo unspecified),45*,50*,.,.,2593*,69*,36*,28*,25*
COc1cc(/C=C/C(=O)OC(C)C(=O)Nc2c(C)n(C)n(-c3ccccc3)c2=O)ccc1OCC#N (stereo unspecified),-1,-5,1537,2049,1688,0,.,.,.
CCOc1ccc(Br)cc1C(=O)N/N=C/c1ccc([N+](=O)[O-])cc1,12,9,1542,1882,1653,3,.,.,.
COc1cc(C(=O)Nc2nc3ccc4nc(C)sc4c3s2)cc(OC)c1OC,4,16,.,.,1480,9,.,.,.
SMILES,PPARg SRC2 recr,PPARg SRC1 recr,SRC3 TRFRET art,SRC1 TRFRET art,SRC2 TRFRET art,PPARg SRC-3 ag,PPARg SRC2 conf,PPARg SRC1 conf,PPARg SRC3 ag
O=C1CCCN1CCCNC(=S)Nc1ccc(Nc2ccccc2)cc1,14,24*,1767,2144,1621,11,9,5,5
Cn1c(N/N=C/c2c[nH]c3ccccc23)nc2ccccc21,24*,18,.,.,1730,4,12,6,8
COCCN(CCOC)S(=O)(=O)c1ccc(C(=O)Nc2ccc([N+](=O)[O-])cc2OC)cc1,7,5,1711,1957,1755,1,.,.,.
COc1ccc(-c2nc(SCC(=O)NC3CCCC3)c(-c3ccc(OC)cc3)[nH]2)cc1,24*,7,1994,1827,1685,10,1,2,-1
C/C(CCC(C)C)=N\Nc1cc(C)c2ccccc2n1,5,-1,1401,1482,1642,3,.,.,.
Cc1cc(=S)c2cccc(C)c2[nH]1,22*,16,2209*,2464*,2155*,20,2,3,2
COc1ccc(CNC(=O)CSc2cc(=O)n(C)c3ccccc23)cc1,26*,40*,2050*,2843*,2425*,24*,37*,24*,24*
COc1ccc(NC(=O)NCc2ccc3c(c2)OCO3)cc1,5,-1,1563,1783,1486,-1,.,.,.
COc1cccc(-c2csc(N3CCN(C(=S)Nc4cccc(Cl)c4)CC3)n2)c1,9,5,.,.,2562*,14,.,.,.
O=C(Nn1c(O)c(C=C2N=c3ccccc3=N2)sc1=S)c1ccccc1Cl,19,12,.,.,1641,30*,26*,21*,16
COc1ccc(OCC(=O)Nc2cccc(NC(=O)COc3ccc(OC)cc3)n2)cc1,15,9,.,.,1570,10,.,.,.
Cc1ccc2nc(N3C(=O)C(O)=C(C(=O)c4cc5ccccc5o4)C3c3cccs3)sc2c1 (stereo unspecified),14,30*,.,.,1932,30*,7,2,2
CCOC(=O)CC(=O)CSc1ncnc2c1oc1ccccc12,87*,96*,.,.,3929*,138*,55*,36*,37*
O=c1c(Cl)c(N2CCN(S(=O)(=O)c3ccc(F)cc3)CC2)cnn1-c1cccc(Cl)c1,5,47*,.,.,1804,45*,45*,39*,24*
CCOC(=O)Nc1ccccc1C(=O)Nc1cc(C)cc(C)c1,4,-1,1456,1754,1463,6,.,.,.
Cc1ccc2nc(-c3ccncc3)c(NC3CCCCC3)n2c1,13,4,1784,1768,1631,-1,.,.,.
N#CCOC(=O)/C=C/c1ccc2c(c1)OCO2,6,-5,1442,1687,1579,0,.,.,.
CN(C)S(=O)(=O)c1cccc(-c2nnc(SCC(=O)NCCCCCC(=O)O)n2-c2ccc(F)cc2)c1,11,10,1768,1992,1718,8,.,.,.
